Measurements as given in PubChem BioAssay (NCATS).
Several values for one entry are separate records, joined by “and”; a condition that tells them apart may be missing. Equal entries are not always repeated. Records with an inconclusive call do not appear. Some structures have more than one record in an assay (separate samples or runs), and their calls can disagree. Activity calls are given as the source filed them. The call rests on the fitted dose curve; in most records, active means well fitted curve in the direction sought with a large enough effect; inconclusive means small, poorly fitted or top-dose-only effect, or another doubt; inactive means no such curve, though single readings can be large; an effect the other way counts as inactive or inconclusive.

Tests used:
[1] = qHTS Screen of the MIPE 4.0 Collection Against Ewings Sarcoma (TC71) (AID 1259253); further: nearly all actives have a fitted effect of over 40% in size; further: potency means the concentration at half of the fitted maximal effect
Method in brief: (§1)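 Here, cells in 5% FBS RPMI were exposed for two days (48 h) to compound dilutions added four hours after plating. ATP-based CellTiter-Glo luminescence measured viability, normalized to vehicle and no-cell blanks.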

[2] = qHTS Screen of the MIPE 4.0 Collection Against Ewings Sarcoma (EW8) (AID 1259255); further: nearly all actives have a fitted effect of over 35% in size; further: potency means the concentration at half of the fitted maximal effect
Method in brief: as §1

[3] = qHTS Screen of the MIPE 4.0 Collection Against Ewings Sarcoma (TC32) (AID 1259256); further: nearly all actives have a fitted effect of over 45% in size; further: potency means the concentration at half of the fitted maximal effect
Method in brief: as §1

[4] = P-glycoprotein substrates identified in KB-8-5-11 adenocarcinoma cell line, qHTS therapeutic library screen (AID 1346987); further: nearly all actives have a fitted effect of over 65% in size; further: potency means the concentration at half of the fitted maximal effect
Method in brief: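 Compounds are pinned in dose-response onto KB-8-5-11 cells (500 cells/well, colchicine-free medium) and left 72 h at 37 degree C. CellTiter-Glo luminescence then yields AC50 values.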

[5] = Identifying Small Molecule Inhibitors of Pancreatic Cancer Stem Cells (SN12C, Spheroid) (AID 1259360); conditions: Potency: SN12C spheroid viability; further: potency means the concentration at half of the fitted maximal effect
Method in brief: (§2)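 Spheroids grown 14 days in stem cell media on hydrogel-coated nonadherent plates; 2D lines seeded directly. Compounds added after 4 h attachment, 48 h at 37C, 5% CO2; CellTiter-Glo luminescence normalized to DMSO (no inhibition) and no-cell wells (full inhibition).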

[6] = Identifying Small Molecule Inhibitors of Pancreatic Cancer Stem Cells (A278, Adherent) (AID 1259361); further: nearly all actives have a fitted effect of over 35% in size
Method in brief: (§3)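 Luminescent ATP readout (CellTiter-Glo) quantifies surviving cells after a 48 h drug incubation. Normalization uses DMSO wells as no inhibition and media-only wells as full inhibition; bortezomib served as positive control.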

[7] = NS1 protein of Zika virus - qHTS assay to identify small molecule inhibitors in human HEK 293 cells (AID 1347053); further: nearly all actives have a fitted effect of over 55% in size; further: potency means the concentration at half of the fitted maximal effect
Method in brief: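 Read-out is a two-antibody TR-FRET for ZIKV NS1, normalized between uninfected cells and infected cells. Compound added 1 h before MR766 infection at MOI 0.5; human HEK 293 cells incubated 24 h, 37 C.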

[8] = Identifying Small Molecule Inhibitors of Pancreatic Cancer Stem Cells (SN12C, Adherent) (AID 1259358);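 further: cell survival measured after 48 h of compound exposure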; further: potency means the concentration at half of the fitted maximal effect
Method in brief: as §3

[9] = P-glycoprotein substrates identified in KB-3-1 adenocarcinoma cell line, qHTS therapeutic library screen (AID 1346986); further: nearly all actives have a fitted effect of over 60% in size;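 further: potency means the concentration at half of the fitted maximal effect; potency is for cytotoxicity meaning loss of cell viability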
Method in brief: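 72 h cell-killing screen, 500 cells/well, CellTiter-Glo luminescence. Paired lines KB-3-1/KB-8-5-11; P-gp dependence checked by tariquidar co-treatment and HEK-293 MDR-19 versus empty-vector cells.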

[10] = Identifying Small Molecule Inhibitors of Pancreatic Cancer Stem Cells (Panc1, Adherent) (AID 1259362); conditions: Potency: viability; further: potency means the concentration at half of the fitted maximal effect
Method in brief: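 Cytotoxicity read by CellTiter-Glo luminescence after 48 h compound exposure at 37C; percent activity scaled between DMSO-treated cells and cell-free wells. Spheroid formats used cells pre-formed 14 days in stem cell media on hydrogel.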

[11] = Identifying Small Molecule Inhibitors of Pancreatic Cancer Stem Cells (A2780, Spheroid) (AID 1259357); conditions: Potency: A2780 spheroid viability;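 further: compound exposure lasted 48 h before the ATP luminescence read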; further: potency means the concentration at half of the fitted maximal effect
Method in brief: as §2

CNC(=O)c1ccccc1Nc1nc(Nc2ccc(N3CCOCC3)cc2OC)ncc1Cl
active: Potency [1] 1320 nM | Potency [2] 1480 nM | Potency [3] 662 nM | Potency [4] 1.87 µM and 1.64 µM

CC=C1NC(=O)[C@H]2CSSCCC=C[C@H](CC(=O)N[C@H](C(C)C)C(=O)N2)OC(=O)[C@H](C(C)C)NC1=O
active: Potency [1] 20.9 nM | Potency [2] 18.7 nM | Potency [3] 14.8 nM | Potency [5] 5.3 nM | IC50 (viability decrease) [6] 5.3 nM | Potency [4] 8.33 µM | Potency [7] 4180 nM

COc1ccc(C=Cc2cc(OC)c(OC)c(OC)c2)cc1O
inactive: Potency [1] | Potency [2] | Potency [3] | Potency [7]
active: Potency [8] 2.6 nM | Potency [5] 2090 nM | IC50 (viability decrease) [6] 1.7 nM

O=C(NCCS(=O)(=O)c1ccc(C(F)(F)F)cn1)c1ccc(Cl)cc1
inactive: Potency [1] | Potency [2] | Potency [3] | Potency [8] | Potency [5] | IC50 (viability decrease) [6] | Potency [9]

Nc1ncnc2c1c(-c1cccc(OCc3ccccc3)c1)cn2C1CC(CN2CCCC2)C1 (stereo unspecified)
active: Potency [1] 5260 nM | Potency [2] 16600 nM | Potency [3] 5260 nM | Potency [4] 16.6 µM and 6.51 µM

CC(C)(C)c1cc(C(C)(C)C)c(NC(=O)c2c[nH]c3ccccc3c2=O)cc1O
inactive: Potency [1] | Potency [2] | Potency [3] | Potency [4]
active: Potency [10] 23500 nM

Cc1cc(Nc2cc(CN3CCOCC3)c3nc(C)c(Cc4ccc(Cl)cc4F)n3n2)n[nH]1
active: Potency [1] 14800 nM | Potency [3] 3720 nM

Cc1ccc(-c2ncn(-c3ccc(Nc4nccc(-c5cccc(N6CCOCC6)c5)n4)cc3)n2)cn1
active: Potency [1] 118 nM | Potency [3] 52.6 nM | Potency [8] 59 nM | Potency [5] 59 nM | IC50 (viability decrease) [6] 74.3 nM | Potency [10] 74.3 nM | Potency [7] 3720 nM

CN(C)CC(C)(C)CNc1nn2c(-c3ccccc3)nnc2cc1C1CCC1
active: Potency [1] 1050 nM | Potency [3] 469 nM
inactive: Potency [9] | Potency [4] | Potency [7]

COc1cc2c(Oc3ccc(-c4cnc(Nc5ccc(F)cc5)n(C)c4=O)cc3F)ccnc2cc1OCCCN1CCOCC1
active: Potency [1] 20900 nM | Potency [3] 11800 nM | IC50 (viability decrease) [6] 3720 nM | Potency [4] 13.2 µM

c1ccc2c(CCNc3ccc(Nc4ccncc4)cc3)c[nH]c2c1
active: Potency [1] 14800 nM | Potency [2] 5260 nM | Potency [3] 5260 nM | Potency [5] 23500 nM | IC50 (viability decrease) [6] 16600 nM | Potency [7] 8330 nM
inactive: Potency [11]

COc1cc(=C2C=c3ccccc3=N2)[nH]c1=Cc1[nH]c(C)cc1C
active: Potency [1] 469 nM | Potency [2] 2350 nM | Potency [3] 1180 nM | Potency [11] 20900 nM | IC50 (viability decrease) [6] 14800 nM | Potency [4] 2.96 µM

CCc1c2c(nc3ccc(O)cc13)-c1cc3c(c(=O)n1C2)COC(=O)[C@]3(O)CC
active: Potency [1] 2.3 nM | Potency [2] 2.1 nM | Potency [4] 0.231 µM | Potency [7] 3.7 nM
inactive: Potency [3]

CCNC(=O)Nc1ccc2ncc(Nc3ccc(C)cc3)nc2n1
active: Potency [1] 2960 nM | Potency [2] 2960 nM | Potency [3] 1320 nM
inactive: Potency [9] | Potency [4] | Potency [7]

COc1cc2nccc(Oc3ccc(NC(=O)C4(C(=O)Nc5ccc(F)cc5)CC4)cc3)c2cc1OC
active: Potency [1] 2350 nM | Potency [2] 1050 nM | Potency [3] 1660 nM | Potency [4] 16.6 µM and 9.2 µM

CC1COC2(CCN(c3nc(=O)c4cc(C(F)(F)F)cc([N+](=O)[O-])c4s3)CC2)O1 (stereo unspecified)
inactive: Potency [1] | Potency [2] | Potency [3] | Potency [4] | Potency [7]

Cc1nc2cnc3ccc(C#Cc4cccnc4)cc3c2n1-c1ccc(C(C)(C)C#N)cc1
inactive: Potency [9]
active: Potency [1] 132 nM | Potency [3] 105 nM | Potency [11] 1870 nM | IC50 (viability decrease) [6] 187 nM | Potency [7] 935 nM
37.2 nM (active) and inactive: Potency [4]

COc1cc(C(C)C)c2c(c1)S(=O)(=O)N(COc1cc(=O)n3cccc(OCCN4CCCCC4)c3n1)C2=O
inactive: Potency [5] | Potency [9] | Potency [4]
active: Potency [1] 18700 nM | Potency [2] 26400 nM | Potency [3] 20900 nM

COc1cc2c(Oc3ccc(NC(=O)C4(C(=O)Nc5ccc(F)cc5)CC4)cc3F)ccnc2cc1OCCCN1CCOCC1
active: Potency [1] 3320 nM | Potency [2] 1320 nM | Potency [3] 1660 nM | Potency [5] 23500 nM | IC50 (viability decrease) [6] 4690 nM | Potency [4] 935 nM and 5.17 µM

Cc1ccc(C(=O)Nc2cccc(C(F)(F)F)c2)cc1-c1ccc2nc(NCCN3CCOCC3)ncc2c1
active: Potency [1] 14800 nM | Potency [2] 14800 nM | Potency [3] 11800 nM | IC50 (viability decrease) [6] 2640 nM | Potency [10] 11800 nM | Potency [9] 8200 nM | Potency [4] 16.6 µM and 11.6 µM

CN1CCN(Cc2ccc(NC(=O)Nc3ccc(Oc4cc(NC(=O)C5CC5)ncn4)cc3)cc2C(F)(F)F)CC1
active: Potency [1] 132 nM | Potency [2] 372 nM | Potency [3] 296 nM | Potency [4] 5.8 µM | Potency [7] 1180 nM
